The list is not random: actives were taken first. Their share in the collection is about 10%.
BAZ2B inh = qHTS Assay for Inhibitors of BAZ2B; AlphaScreen BAZ2B-H3K14Ac peptide displacement; Potency, µM (doses to about 114 µM), usual class: inhibitors; 4.4% of 360,000 active; AID 504333, 2011; note: nearly all actives have a fitted effect of over 60% in size
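Multi-concentration screen (max 110 uM) measuring displacement of acetylated histone H3 peptide from BAZ2B by AlphaScreen, using 50 nM protein, 50 nM peptide and 10 ug/mL streptavidin donor plus Ni-chelate acceptor beads.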
G9a block = qHTS Assay for Inhibitors of Histone Lysine Methyltransferase G9a; Histone-lysine N-methyltransferase EHMT2 (Homo sapiens), Q96KQ7; G9a H3K9 monomethylation, AlphaScreen, 2 h; Potency, µM (titrated, usually from 102 µM), most hits filed as inhibitors; 8.8% of 350,000 active; AID 504332, 2011; note: nearly all actives have a fitted effect of over 75% in size
Target sequence (Q96KQ7 913-1193 limits assumed): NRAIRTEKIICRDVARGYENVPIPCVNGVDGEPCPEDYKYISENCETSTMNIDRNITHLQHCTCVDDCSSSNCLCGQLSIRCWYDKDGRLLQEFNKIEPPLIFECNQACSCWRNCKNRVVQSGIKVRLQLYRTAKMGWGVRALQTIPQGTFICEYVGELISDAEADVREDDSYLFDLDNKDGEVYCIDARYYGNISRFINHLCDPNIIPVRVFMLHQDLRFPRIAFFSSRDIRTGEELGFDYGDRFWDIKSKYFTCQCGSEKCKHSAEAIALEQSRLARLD
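Quantitative HTS format: methyltransferase activity on a biotin-tagged H3K9 peptide is measured by AlphaScreen, using a rabbit anti-monomethyl-H3K9 antibody with streptavidin donor and anti-IgG acceptor beads. Final levels are 20 nM enzyme, 500 nM peptide, 20 uM SAM; 2 h RT.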
HP1b chromo inh = HTS for Inhibitors of HP1-beta Chromodomain Interactions with Methylated Histone Tails | AlphaScreen HP1-beta / biotin-H3K9me3 peptide binding | Potency, µM (titrated, usually from 114 µM), usual class: inhibitors | 0.56% of 390,000 active | AID 540317, 2011; note: nearly all actives have a fitted effect of over 70% in size
Target sequence (P83916 whole entry, looked up): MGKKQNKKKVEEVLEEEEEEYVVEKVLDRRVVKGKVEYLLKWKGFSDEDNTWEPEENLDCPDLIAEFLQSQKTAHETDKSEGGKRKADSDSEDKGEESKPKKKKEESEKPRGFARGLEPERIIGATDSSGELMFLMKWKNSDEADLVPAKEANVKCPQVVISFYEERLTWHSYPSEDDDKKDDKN
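HP1-beta protein (50 nM final) preincubated 30 min at room temperature with biotinylated H3(1-18)K9me3 peptide (50 nM) in PBS pH 7.4, 0.01% Tween-20, then compound added for 30 min. AlphaScreen streptavidin donor/nickel chelate acceptor beads (10 ug/mL final), 30 min dark, luminescence read.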
GLS inh = qHTS for Inhibitors of Glutaminase (GLS) | GLS enzymatic activity, qHTS titration | Potency, µM (series often up to 45.5 µM), actives largely listed as inhibitors | 0.21% of 410,000 active
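Glutamate formation by hKGA was monitored fluorometrically using coupled glutamate oxidase, HRP and Amplex Red. Substrate was added as 1 mM L-glutamine solution; incubation was 30 min at RT after an initial read.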
JMJD2A Tudor inh = qHTS Assay for Inhibitors of JMJD2A-Tudor Domain; Potency, µM (top dose mostly 114 µM), actives largely listed as inhibitors; AlphaScreen JMJD2A-Tudor / H3K4me3 peptide binding; 4.4% of 390,000 active; Lysine-specific demethylase 4A (Homo sapiens), O75164; AID 504339, 2011; note: nearly all actives have a fitted effect of over 50% in size
Of the large screens only hits and unclear results are named; the others gave an inactive call; ! = repeats disagree. Calls come from the whole dose curve; as a rule, active = well fitted curve in the direction sought with a large enough effect; inconclusive = small, poorly fitted or top-dose-only effect, or another doubt; inactive = no such curve, though single readings can be large; an effect the other way counts as inactive or inconclusive.

Cc1ccc(N2C(=O)/C(=C/c3ccco3)SC2=S)cc1	BAZ2B inh inconclusive, JMJD2A Tudor inh inconclusive
C=CCOCCN(C)C1=NS(=O)(=O)c2cc([N+](=O)[O-])ccc21	none
CCCSC1=C(C#N)C(c2cccs2)C(C(=O)Nc2ccccc2)=C(C)N1 (configuration not stated)	G9a block inconclusive
COc1ccc(-c2nnc3ccc(SC(C)C)nn23)cc1OC	none (no result: BAZ2B inh, G9a block, GLS inh)
Cc1ccc(C(=O)CC(C(=O)O)c2cn(CCC#N)c3ccccc23)cc1 (configuration not stated)	G9a block inconclusive, HP1b chromo inh inconclusive, JMJD2A Tudor inh 50.1µM
COc1cccc(N2CCN(c3ccc(N4C(=O)CCC4=O)cc3[N+](=O)[O-])CC2)c1	BAZ2B inh inconclusive, G9a block 50µM, JMJD2A Tudor inh inconclusive
CC1=C(C(=O)N(C)C)CC(CC(=O)NCCN2CCOCC2)C(=O)N1CCC1=CCCCC1 (configuration not stated)	none (no result: BAZ2B inh, G9a block, HP1b chromo inh, JMJD2A Tudor inh)
COc1ccccc1NS(=O)(=O)c1cc(NC(=O)C2CC2)ccc1N1CCOCC1	G9a block 8.91µM (no result: HP1b chromo inh, GLS inh, JMJD2A Tudor inh)
C[C@](Cc1ccc(O)c(O)c1)(NN)C(=O)O	G9a block 2.2µM (no result: BAZ2B inh, HP1b chromo inh, GLS inh, JMJD2A Tudor inh)
O=C(c1cc2c(=O)n3ccccc3nc2s1)N1CCN(Cc2ccc3c(c2)OCO3)CC1	none
Nc1c(-c2nc(-c3ccncc3)no2)nnn1CC(=O)Nc1ccccc1	none
COc1ccc(CNc2ncncc2-c2ccc(C(=O)N(C)C)cc2)c(OC)c1	none (no result: BAZ2B inh, HP1b chromo inh, GLS inh, JMJD2A Tudor inh)
CC(=O)N1CCC(C(=O)N2CCN(S(=O)(=O)c3ccc(F)cc3)CC2)CC1	none
C/C(=N\NC(=O)c1ccccc1OCc1ccc(F)cc1)c1ccccn1	none
CC(=S)/C=C1\Sc2ccccc2N1C	BAZ2B inh 50µM, G9a block inconclusive, HP1b chromo inh inconclusive, JMJD2A Tudor inh inconclusive
O=C(CC1CCCCC1)NCc1ccccn1	none
CC(NC(=O)Cc1ccc(S(=O)(=O)N2CCOCC2)s1)c1ccc(Br)cc1 (configuration not stated)	none (no result: BAZ2B inh, G9a block)
O=C1NN(c2cccc(Br)c2)C(=O)/C1=C/c1ccc(-c2cc([N+](=O)[O-])ccc2O)o1	BAZ2B inh 2.24µM, HP1b chromo inh inconclusive, JMJD2A Tudor inh inconclusive
CCOc1ccccc1Nc1ccc(C(=O)O)cc1N	BAZ2B inh inconclusive, G9a block inconclusive
COc1ccc(N2CCN(C(CNC(=O)C(=O)NC3CC3)c3ccco3)CC2)cc1 (configuration not stated)	G9a block 45µM
COc1cc(OC)cc(C(=O)NC(C(=O)Nc2ccc3nc(C)sc3c2)C(C)C)c1 (configuration not stated)	none
Nc1c(Cl)ncnc1N/N=C/c1cccc(O)c1	none
CSc1ccc(C(=S)N2CCN(Cc3ccccc3)CC2)cc1	BAZ2B inh inconclusive, G9a block 32µM, JMJD2A Tudor inh inconclusive (no result: GLS inh)
Cc1cc(C)nc(NC(N)=S)n1	G9a block inconclusive
CCOC(=O)N1CCN(C(=O)CS(=O)Cc2nc(-c3ccc(OC)c(OC)c3)oc2C)CC1 (configuration not stated)	none
CN(C)c1ccc(CNC(=O)CCCN2C(=O)CCn3nc(-c4cccn4C)cc32)cc1	BAZ2B inh 40µM, G9a block inconclusive, JMJD2A Tudor inh inconclusive
Cn1c(-c2sc3cc(C(F)(F)F)cnc3c2-c2cccnc2)n[nH]c1=S	G9a block 3.5µM
O=C(O)c1ccccc1-c1ccccc1C(=O)Nc1ccccc1	GLS inh inconclusive
O=C(CSc1ccccc1C(=O)NCc1ccccc1)NC12CC3CC(CC(C3)C1)C2	G9a block 10µM
Cc1ccc(/C=C2/SC(=S)N(CC(=O)Nc3ncc(Cc4ccc(C)cc4)s3)C2=O)cc1	none
Cc1ccccc1Cn1nc(C)c(NC(=O)c2nc3n(n2)C(C(F)F)CC(C)N3)c1C (configuration not stated)	BAZ2B inh inconclusive
CN(C)c1nnnn1-c1cccc(Oc2ncc(C(F)(F)F)cc2Cl)c1	none
COc1ccc(-n2nc3c(=O)[nH][nH]c3cc2=O)cc1	BAZ2B inh 31.6µM, G9a block inconclusive, JMJD2A Tudor inh inconclusive
O=C(Oc1cc(=O)n2ccccc2n1)c1ccccc1	G9a block 18µM
Cn1c(-c2sc3cc(C(F)(F)F)cnc3c2-c2ccccn2)n[nH]c1=S	G9a block 6.3µM, JMJD2A Tudor inh 14µM
O=C(O)CCCNC(=O)OCc1ccccc1	none
COc1cccc(CNC(=O)Cc2csc(NC(=O)Nc3ccccc3OC)n2)c1	G9a block inconclusive
CCC(=O)Nc1sc2c(c1C(=O)OC)CCN(Cc1ccccc1)C2	none (no result: G9a block)
CC1CC(C)CN(c2oc(Cc3ccccc3)nc2C#N)C1 (configuration not stated)	BAZ2B inh 14µM, G9a block 11µM, HP1b chromo inh inconclusive, JMJD2A Tudor inh inconclusive
CC1CCN(C2=C(NS(=O)(=O)c3ccc(Cl)cc3)C(=O)c3ccccc3C2=O)CC1	BAZ2B inh 4.47µM, G9a block 5.62µM, HP1b chromo inh inconclusive, JMJD2A Tudor inh 44.7µM
O=C(NCc1ccccn1)c1ccc(/C=N/O)nc1	BAZ2B inh 45µM, JMJD2A Tudor inh 18µM
Cc1ccc(S(=O)(=O)NNC(=O)CC#N)cc1	none
COc1cccc(N2[C@@H](CC(C)=O)c3ccccc3S2(=O)=O)c1	none (no result: BAZ2B inh, G9a block)
Cc1ccc(-c2csc(=Nc3cccnc3)n2CCCn2ccnc2)cc1C	BAZ2B inh 12.6µM, G9a block inconclusive, HP1b chromo inh inconclusive, JMJD2A Tudor inh inconclusive
CC(C)NC(=O)NC(=O)COc1ncnc2sccc12	G9a block 50µM, HP1b chromo inh inconclusive, JMJD2A Tudor inh inconclusive
CCOC(=O)C1=C(C)N=c2s/c(=C\c3ccc(OCC(=O)O)cc3)c(=O)n2C1c1ccc(Cl)cc1 (configuration not stated)	BAZ2B inh 7.94µM, HP1b chromo inh 39.8µM, GLS inh inconclusive, JMJD2A Tudor inh 20µM (no result: G9a block)
OCCN1CCN(CCSc2ccccc2)CC1	G9a block inconclusive, JMJD2A Tudor inh 28µM
S=c1nc(-c2cc(Cl)ccc2Cl)[nH][nH]1	G9a block 1.6µM, HP1b chromo inh inconclusive, JMJD2A Tudor inh 5µM
COc1ccc(C2NC(=S)NC3=C2CCc2cc(OC)ccc23)cc1 (configuration not stated)	BAZ2B inh inconclusive, G9a block 40µM, GLS inh inconclusive, JMJD2A Tudor inh inconclusive
CCCCn1c(N)c(N(CCC(C)C)C(=O)C(C)N2C(=O)c3ccccc3C2=O)c(=O)[nH]c1=O (configuration not stated)	G9a block 13µM
CC1CCN(C(=O)c2ccccc2NC(=O)c2cccs2)CC1	none (no result: G9a block)
CN(C)c1ccc(N=C/C=C2\N(C)c3ccccc3C2(C)C)cc1	BAZ2B inh 35.5µM, G9a block 39.8µM, HP1b chromo inh 50.1µM
CN(C)c1ccc(C(=O)C=Cc2ccc([N+](=O)[O-])cc2)cc1	none (no result: BAZ2B inh, G9a block, HP1b chromo inh, JMJD2A Tudor inh)
COc1ccc(-[n+]2c(C)cc(/C=C3\Sc4ccccc4N3C)cc2C)cc1	G9a block 50µM
CC(=O)Nc1ccc(OCc2ccc3c(c2)OCO3)cc1	none
CCN1CCN(C(=S)c2ccc(SC)cc2)CC1	G9a block 40µM, HP1b chromo inh inconclusive
Cc1ccc(-c2csc3ncn(-n4c(C)ccc4C)c(=O)c23)o1	BAZ2B inh inconclusive, G9a block 10µM, JMJD2A Tudor inh inconclusive

From PubChem BioAssay
